The values that follow come from the supplement of paper PMC11732987, “Enantioselective OTUD7B fragment discovery through chemoproteomics screening and high-throughput optimisation” (Communications Chemistry, 2025).

What all share (assay): log2 ratio of Biotin-Ahx-Ub-VS probe labelling (fragment/DMSO); higher = less target engagement (more negative = stronger competition), active = hit call of the paper (q ≤ 0.05, log2 ratio ≤ -1)
What all share (conditions): compound concentration: 200 uM; treatment time: 3 h

The target of one experiment is T1, USP19 (UniProt O94966).
T1 sequence (whole entry): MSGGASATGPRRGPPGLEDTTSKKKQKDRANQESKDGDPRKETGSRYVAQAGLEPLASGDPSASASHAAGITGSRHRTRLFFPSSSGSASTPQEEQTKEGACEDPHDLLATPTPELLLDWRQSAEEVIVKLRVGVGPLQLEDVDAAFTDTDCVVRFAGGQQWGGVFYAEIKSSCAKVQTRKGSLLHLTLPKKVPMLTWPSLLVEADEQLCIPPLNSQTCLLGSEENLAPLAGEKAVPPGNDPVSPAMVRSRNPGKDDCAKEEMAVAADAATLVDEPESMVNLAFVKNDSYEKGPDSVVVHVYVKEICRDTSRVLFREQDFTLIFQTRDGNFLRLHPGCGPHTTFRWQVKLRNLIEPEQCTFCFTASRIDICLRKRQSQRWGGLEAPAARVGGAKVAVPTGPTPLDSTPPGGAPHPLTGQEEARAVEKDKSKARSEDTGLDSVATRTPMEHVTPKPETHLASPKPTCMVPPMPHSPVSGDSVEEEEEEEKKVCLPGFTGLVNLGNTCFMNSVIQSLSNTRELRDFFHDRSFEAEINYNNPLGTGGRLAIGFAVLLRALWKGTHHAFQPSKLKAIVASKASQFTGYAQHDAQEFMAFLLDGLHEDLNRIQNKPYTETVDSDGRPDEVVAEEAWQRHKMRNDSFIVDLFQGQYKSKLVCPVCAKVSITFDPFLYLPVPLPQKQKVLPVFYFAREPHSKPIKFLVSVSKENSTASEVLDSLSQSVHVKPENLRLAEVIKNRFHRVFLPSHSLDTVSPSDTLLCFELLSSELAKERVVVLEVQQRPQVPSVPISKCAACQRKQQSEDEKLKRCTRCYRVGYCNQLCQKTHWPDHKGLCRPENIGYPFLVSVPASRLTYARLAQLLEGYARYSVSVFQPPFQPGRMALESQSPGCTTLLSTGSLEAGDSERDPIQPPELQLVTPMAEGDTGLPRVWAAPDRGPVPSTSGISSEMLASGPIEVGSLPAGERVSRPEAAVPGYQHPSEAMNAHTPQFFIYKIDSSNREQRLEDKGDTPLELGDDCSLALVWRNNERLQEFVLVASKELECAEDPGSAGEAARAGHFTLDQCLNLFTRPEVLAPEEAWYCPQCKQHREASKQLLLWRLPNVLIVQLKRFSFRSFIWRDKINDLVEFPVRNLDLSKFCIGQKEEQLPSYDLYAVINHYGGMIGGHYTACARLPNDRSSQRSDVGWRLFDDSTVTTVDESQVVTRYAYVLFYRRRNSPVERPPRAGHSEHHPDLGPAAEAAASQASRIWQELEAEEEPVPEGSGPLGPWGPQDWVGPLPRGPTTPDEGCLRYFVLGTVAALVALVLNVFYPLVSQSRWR
Summed up:
(§1)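 HEK293T lysate, 495 µg per sample in Tris/CHAPS/IGEPAL buffer with protease inhibitors, was treated in triplicate with fragment at 200 µM or vehicle for 3 h and then with Biotin-Ahx-Ub-VS at 0.5 µM final for 1 h. Labelled DUBs were NeutrAvidin-enriched, digested with LysC and trypsin, and run by diaPASEF LC-MS/MS. Spectronaut label-free quantities were global-median-normalised, and values are average log2 fragment/vehicle ratios by unpaired t-test on proteins with ≥2 unique peptides.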

The next experiment has as its target T2, USP22 (UniProt Q9UPT9).
T2 sequence (whole entry): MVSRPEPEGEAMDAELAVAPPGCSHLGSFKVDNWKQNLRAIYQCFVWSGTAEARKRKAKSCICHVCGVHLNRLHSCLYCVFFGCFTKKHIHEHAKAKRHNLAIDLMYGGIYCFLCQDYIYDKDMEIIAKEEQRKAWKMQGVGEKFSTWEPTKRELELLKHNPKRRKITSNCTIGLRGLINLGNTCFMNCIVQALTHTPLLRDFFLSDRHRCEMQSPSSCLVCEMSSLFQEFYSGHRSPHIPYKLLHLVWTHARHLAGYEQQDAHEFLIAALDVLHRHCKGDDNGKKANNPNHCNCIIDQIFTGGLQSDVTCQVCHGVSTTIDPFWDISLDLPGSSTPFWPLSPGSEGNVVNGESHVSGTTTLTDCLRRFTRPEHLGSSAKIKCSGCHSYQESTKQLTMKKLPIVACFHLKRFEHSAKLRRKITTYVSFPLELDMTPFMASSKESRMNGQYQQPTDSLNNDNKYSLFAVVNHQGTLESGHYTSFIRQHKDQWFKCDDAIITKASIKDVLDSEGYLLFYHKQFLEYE
Summed up: as §1

In the next experiment the target is USP24 (UniProt Q9UPU5). Summed up:
as §1

A further experiment deals with T3, USP25 (UniProt Q9UHP3).
T3 sequence (whole entry): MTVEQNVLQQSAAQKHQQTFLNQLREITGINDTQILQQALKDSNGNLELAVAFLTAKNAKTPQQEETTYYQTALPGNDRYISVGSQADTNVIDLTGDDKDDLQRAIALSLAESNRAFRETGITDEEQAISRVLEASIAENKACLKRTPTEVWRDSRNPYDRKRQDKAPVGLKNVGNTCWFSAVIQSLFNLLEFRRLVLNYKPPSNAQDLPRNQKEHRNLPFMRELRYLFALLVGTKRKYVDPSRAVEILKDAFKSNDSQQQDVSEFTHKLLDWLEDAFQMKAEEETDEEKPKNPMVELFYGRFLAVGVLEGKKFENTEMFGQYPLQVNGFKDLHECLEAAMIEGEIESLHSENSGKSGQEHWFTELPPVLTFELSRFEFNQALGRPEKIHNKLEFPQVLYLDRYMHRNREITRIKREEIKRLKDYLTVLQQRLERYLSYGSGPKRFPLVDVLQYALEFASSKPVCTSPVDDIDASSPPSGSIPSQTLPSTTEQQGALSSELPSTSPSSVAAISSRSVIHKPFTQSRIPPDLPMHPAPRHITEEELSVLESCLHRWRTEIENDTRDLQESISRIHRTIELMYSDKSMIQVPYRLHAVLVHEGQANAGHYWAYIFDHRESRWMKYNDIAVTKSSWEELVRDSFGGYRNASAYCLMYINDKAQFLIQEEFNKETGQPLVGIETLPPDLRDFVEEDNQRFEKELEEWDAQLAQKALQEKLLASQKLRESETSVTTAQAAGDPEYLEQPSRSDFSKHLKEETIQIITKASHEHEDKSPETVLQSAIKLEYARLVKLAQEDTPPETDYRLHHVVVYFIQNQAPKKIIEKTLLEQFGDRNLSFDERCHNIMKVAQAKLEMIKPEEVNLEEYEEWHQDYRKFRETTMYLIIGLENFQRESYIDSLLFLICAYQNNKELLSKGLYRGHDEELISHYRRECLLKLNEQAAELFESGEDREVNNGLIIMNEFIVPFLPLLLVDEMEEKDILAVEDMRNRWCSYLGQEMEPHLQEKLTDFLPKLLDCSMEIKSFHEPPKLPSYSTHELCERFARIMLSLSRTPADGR
Summed up:
as §1

The next experiment has as its target T4, USP28 (UniProt Q96RU2).
T4 sequence (whole entry): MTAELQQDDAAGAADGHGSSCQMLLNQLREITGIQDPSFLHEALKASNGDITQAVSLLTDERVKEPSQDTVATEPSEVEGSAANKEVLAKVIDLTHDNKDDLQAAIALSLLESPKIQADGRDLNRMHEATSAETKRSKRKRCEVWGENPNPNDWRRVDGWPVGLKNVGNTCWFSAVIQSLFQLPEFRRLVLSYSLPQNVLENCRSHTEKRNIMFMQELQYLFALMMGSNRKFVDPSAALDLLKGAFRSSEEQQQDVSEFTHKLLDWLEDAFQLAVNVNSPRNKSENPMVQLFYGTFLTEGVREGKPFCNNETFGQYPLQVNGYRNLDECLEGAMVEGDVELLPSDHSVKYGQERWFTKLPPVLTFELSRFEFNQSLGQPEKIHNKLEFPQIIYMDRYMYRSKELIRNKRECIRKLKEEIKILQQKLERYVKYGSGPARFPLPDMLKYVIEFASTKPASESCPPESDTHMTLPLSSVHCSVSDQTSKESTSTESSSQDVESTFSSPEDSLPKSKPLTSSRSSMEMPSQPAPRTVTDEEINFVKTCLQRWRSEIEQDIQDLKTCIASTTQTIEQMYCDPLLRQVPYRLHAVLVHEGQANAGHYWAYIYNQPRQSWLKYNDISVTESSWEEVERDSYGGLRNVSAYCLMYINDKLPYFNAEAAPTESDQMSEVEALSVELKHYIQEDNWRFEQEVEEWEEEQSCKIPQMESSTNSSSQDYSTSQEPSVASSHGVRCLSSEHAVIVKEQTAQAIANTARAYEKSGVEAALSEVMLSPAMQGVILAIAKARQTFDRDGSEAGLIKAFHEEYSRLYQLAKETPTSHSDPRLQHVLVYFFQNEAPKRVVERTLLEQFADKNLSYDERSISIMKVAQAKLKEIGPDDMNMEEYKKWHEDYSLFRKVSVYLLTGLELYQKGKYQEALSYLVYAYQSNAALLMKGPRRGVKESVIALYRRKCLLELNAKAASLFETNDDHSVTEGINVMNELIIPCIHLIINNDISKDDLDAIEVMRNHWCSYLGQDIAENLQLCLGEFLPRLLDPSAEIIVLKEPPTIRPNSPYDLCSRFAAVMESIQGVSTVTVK
The essentials:
as §1

Structures are written as SMILES. Unmarked numbers belong to inactive results.

USP24, sequence (Q9UPU5 whole entry): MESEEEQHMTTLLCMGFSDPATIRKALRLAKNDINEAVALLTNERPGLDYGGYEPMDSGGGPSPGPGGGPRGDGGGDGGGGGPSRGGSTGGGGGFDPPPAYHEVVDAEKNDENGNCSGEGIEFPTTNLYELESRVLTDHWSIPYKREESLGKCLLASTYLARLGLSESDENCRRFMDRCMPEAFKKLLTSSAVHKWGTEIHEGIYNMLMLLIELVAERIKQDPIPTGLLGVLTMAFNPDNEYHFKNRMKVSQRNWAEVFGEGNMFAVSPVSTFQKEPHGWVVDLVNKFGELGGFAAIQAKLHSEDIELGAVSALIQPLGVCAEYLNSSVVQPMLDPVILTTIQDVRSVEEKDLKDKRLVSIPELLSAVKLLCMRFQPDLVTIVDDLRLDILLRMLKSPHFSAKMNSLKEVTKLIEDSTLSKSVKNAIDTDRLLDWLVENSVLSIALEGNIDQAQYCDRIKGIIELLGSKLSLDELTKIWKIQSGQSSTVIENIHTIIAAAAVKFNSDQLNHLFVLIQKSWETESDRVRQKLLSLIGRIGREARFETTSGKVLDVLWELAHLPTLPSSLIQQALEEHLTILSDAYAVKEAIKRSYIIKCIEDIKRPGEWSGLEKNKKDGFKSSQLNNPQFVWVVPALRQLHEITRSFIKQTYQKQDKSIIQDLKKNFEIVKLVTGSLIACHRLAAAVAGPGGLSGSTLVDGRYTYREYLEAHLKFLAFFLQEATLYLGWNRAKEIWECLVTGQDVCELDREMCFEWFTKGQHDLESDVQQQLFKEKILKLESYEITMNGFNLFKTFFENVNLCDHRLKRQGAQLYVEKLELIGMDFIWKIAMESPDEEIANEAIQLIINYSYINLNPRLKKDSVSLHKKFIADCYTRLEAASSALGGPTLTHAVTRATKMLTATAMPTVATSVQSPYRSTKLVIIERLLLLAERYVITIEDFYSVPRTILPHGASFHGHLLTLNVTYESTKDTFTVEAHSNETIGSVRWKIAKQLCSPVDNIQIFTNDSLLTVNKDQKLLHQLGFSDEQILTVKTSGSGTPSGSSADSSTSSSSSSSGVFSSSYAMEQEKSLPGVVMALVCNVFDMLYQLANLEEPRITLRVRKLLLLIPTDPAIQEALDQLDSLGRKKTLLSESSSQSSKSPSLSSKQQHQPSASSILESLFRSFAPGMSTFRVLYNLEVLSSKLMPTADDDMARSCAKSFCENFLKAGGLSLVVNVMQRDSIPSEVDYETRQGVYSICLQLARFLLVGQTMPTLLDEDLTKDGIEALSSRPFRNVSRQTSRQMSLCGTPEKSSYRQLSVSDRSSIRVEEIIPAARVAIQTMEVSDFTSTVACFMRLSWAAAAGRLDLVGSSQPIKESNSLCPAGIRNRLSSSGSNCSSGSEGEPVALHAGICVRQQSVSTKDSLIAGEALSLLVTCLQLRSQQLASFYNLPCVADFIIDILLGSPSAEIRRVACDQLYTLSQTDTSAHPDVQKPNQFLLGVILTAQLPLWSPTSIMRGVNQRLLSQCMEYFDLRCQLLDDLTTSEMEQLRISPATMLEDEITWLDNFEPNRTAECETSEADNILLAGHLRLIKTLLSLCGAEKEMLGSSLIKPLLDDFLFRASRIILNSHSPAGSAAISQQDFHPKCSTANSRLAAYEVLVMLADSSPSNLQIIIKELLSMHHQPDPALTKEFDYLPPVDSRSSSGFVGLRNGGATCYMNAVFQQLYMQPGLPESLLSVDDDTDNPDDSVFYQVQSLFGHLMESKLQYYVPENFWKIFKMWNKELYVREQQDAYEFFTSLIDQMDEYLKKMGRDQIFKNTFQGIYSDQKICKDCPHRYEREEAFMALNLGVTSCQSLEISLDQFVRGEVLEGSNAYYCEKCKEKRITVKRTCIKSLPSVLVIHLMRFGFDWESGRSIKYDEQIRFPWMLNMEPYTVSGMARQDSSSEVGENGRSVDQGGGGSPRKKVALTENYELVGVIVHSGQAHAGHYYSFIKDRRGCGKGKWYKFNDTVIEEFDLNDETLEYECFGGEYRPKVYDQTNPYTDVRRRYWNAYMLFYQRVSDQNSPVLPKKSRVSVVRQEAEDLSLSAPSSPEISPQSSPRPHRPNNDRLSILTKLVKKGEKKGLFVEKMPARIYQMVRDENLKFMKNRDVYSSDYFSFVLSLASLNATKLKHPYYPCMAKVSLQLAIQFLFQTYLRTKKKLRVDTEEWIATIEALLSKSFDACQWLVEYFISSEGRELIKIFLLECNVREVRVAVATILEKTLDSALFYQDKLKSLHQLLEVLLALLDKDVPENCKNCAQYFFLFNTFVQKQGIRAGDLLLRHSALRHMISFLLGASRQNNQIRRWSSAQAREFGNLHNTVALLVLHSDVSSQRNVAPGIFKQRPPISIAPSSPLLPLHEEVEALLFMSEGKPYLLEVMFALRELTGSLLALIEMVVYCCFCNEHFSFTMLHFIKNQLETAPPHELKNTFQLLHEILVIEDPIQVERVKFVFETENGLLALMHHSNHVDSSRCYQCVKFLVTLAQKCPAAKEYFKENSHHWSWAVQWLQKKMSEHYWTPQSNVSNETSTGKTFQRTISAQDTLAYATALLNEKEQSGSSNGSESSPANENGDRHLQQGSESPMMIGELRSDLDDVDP

Take `O=C(CCl)Nc1ccc(N2CCCC2=O)cc1`: the “log2 ratio of Biotin-Ahx-Ub-VS probe labelling” value is -0.0288 with USP19; 0.36 in the experiment with USP22; -0.284 with USP24; -1.8 (active) with USP25; -1.25 (active) in the experiment with USP28.
